# Values joined by “and” are separate entries in the source; they are usually repeats but may differ in a detail not shown here. Identical values can stand only once. In all, about 2,900 compounds were measured (“NF-kB SEAP reporter activity, fold change vs agonist alone”: median about 0.99, highest 2% from about 2.6 on). Shown is part of a subset that was picked to be rich in the highest values.
# How the values were obtained:
# RAW-Dual [1] = test: NF-kB SEAP reporter activity, fold change vs agonist alone; higher = enhanced NF-kB activity; details: library stock concentration (final ~1000-fold dilution): 10 mM
# Summary of the method: (§1)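 Library stock was pin-tooled at 50 nL into 384-well plates of RAW-Dual macrophages (50,000 cells/well, DMEM), followed 1 h later by a PRR agonist, and the cells were kept at 37 °C, 5% CO2. Supernatant collected after 20 hours was read for IRF by QuantiLuc luminescence and for NF-κB by QuantiBlue absorbance at 620 nm. Reporter activity is fold change over agonist-alone wells, and a well counted as cytotoxic when its IncuCyte confluency was below 70% of agonist controls in both mask sets.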
# RAW-Dual [2] = test: NF-kB SEAP reporter activity, fold change vs agonist alone; cytotoxicity flag (confluency mask): not cytotoxic; higher = enhanced NF-kB activity
# Summary of the method: as §1
# RAW-Dual [3] = test: NF-kB SEAP reporter activity, fold change vs agonist alone; cytotoxicity flag (confluency mask): cytotoxic (confluency <70% of control); higher = enhanced NF-kB activity
# Summary of the method: as §1
# [4] = cytotoxicity flag (confluency mask): not cytotoxic, agonist: Imiquimod (TLR7) […]
# [5] = cytotoxicity flag (confluency mask): not cytotoxic, agonist: MPLA (TLR4) […]
# [6] = agonist: ODN 1826 (TLR9) 0.5 ug/mL
# [7] = agonist: Pam2CSK4 (TLR2/6) 0.1 ug/mL
# [8] = agonist: Pam3CSK4 (TLR2/1) 0.1 ug/mL
# [9] = cytotoxicity flag (confluency mask): cytotoxic (confluency <70% of control), agonist: Imiquimod (TLR7) […]
# [10] = cytotoxicity flag (confluency mask): cytotoxic (confluency <70% of control), agonist: MPLA (TLR4) […]
smiles,measurement,setting,value
Cc1ccc(/C=N/NC(=O)c2ccccc2Oc2ccccc2)o1,NF-kB SEAP reporter activity,RAW-Dual [1]; [4],0.972
same,NF-kB SEAP reporter activity,RAW-Dual [1]; [5],1.09
O=C1CN(/N=C/c2ccc([N+](=O)[O-])o2)C(=O)N1,NF-kB SEAP reporter activity,RAW-Dual [1]; [4],0.924
same,NF-kB SEAP reporter activity,RAW-Dual [1]; [5],0.948
Cc1ccc(/C=N/NC(=O)c2ccccc2Oc2ccccc2)o1 (library stock concentration (final ~1000-fold dilution): 10 mM),NF-kB SEAP reporter activity,RAW-Dual [2]; agonist: LPS (TLR4) 0.1 ug/mL,1.08
same,NF-kB SEAP reporter activity,RAW-Dual [2]; [6],0.922
same,NF-kB SEAP reporter activity,RAW-Dual [2]; [7],0.955
same,NF-kB SEAP reporter activity,RAW-Dual [2]; [8],1.31
O=C1CN(/N=C/c2ccc([N+](=O)[O-])o2)C(=O)N1 (library stock concentration (final ~1000-fold dilution): 10 mM),NF-kB SEAP reporter activity,RAW-Dual [2]; agonist: LPS (TLR4) 0.1 ug/mL,1.09
same,NF-kB SEAP reporter activity,RAW-Dual [2]; [6],0.855
same,NF-kB SEAP reporter activity,RAW-Dual [2]; [7],1.1
same,NF-kB SEAP reporter activity,RAW-Dual [2]; [8],1.11
O=C(N/N=C/c1ccc([N+](=O)[O-])o1)c1ccc(O)cc1,NF-kB SEAP reporter activity,RAW-Dual [1]; [9],2.58
same,NF-kB SEAP reporter activity,RAW-Dual [1]; [10],2.03
O=C(N/N=C/c1ccc([N+](=O)[O-])o1)c1ccc(O)cc1 (library stock concentration (final ~1000-fold dilution): 10 mM),NF-kB SEAP reporter activity,RAW-Dual [3]; agonist: LPS (TLR4) 0.1 ug/mL,3.8
same,NF-kB SEAP reporter activity,RAW-Dual [3]; [6],1.64
same,NF-kB SEAP reporter activity,RAW-Dual [3]; [7],1.38
same,NF-kB SEAP reporter activity,RAW-Dual [3]; [8],1.55
COC1/C=C\C=C(/C)C(=O)NC2=CC(=O)C(NCCN(C)C)=C(CC(C)CC(OC)C(O)C(C)/C=C(\C)C1OC(N)=O)C2=O.Cl (stereo unspecified),NF-kB SEAP reporter activity,RAW-Dual [1]; [4],0.497
same,NF-kB SEAP reporter activity,RAW-Dual [1]; [5],0.345
COC1/C=C\C=C(/C)C(=O)NC2=CC(=O)C(NCCN(C)C)=C(CC(C)CC(OC)C(O)C(C)/C=C(\C)C1OC(N)=O)C2=O.Cl (stereo unspecified) (library stock concentration (final ~1000-fold dilution): 10 mM),NF-kB SEAP reporter activity,RAW-Dual [2]; agonist: LPS (TLR4) 0.1 ug/mL,0.267
same,NF-kB SEAP reporter activity,RAW-Dual [2]; [6],0.313
same,NF-kB SEAP reporter activity,RAW-Dual [2]; [7],0.154
same,NF-kB SEAP reporter activity,RAW-Dual [2]; [8],0.199
CC(C)NCC(C(=O)N1CCN(c2ncnc3c2C(C)CC3O)CC1)c1ccc(Cl)cc1 (stereo unspecified),NF-kB SEAP reporter activity,RAW-Dual [1]; [4],1.27
same,NF-kB SEAP reporter activity,RAW-Dual [1]; [5],1.13
CC(C)NCC(C(=O)N1CCN(c2ncnc3c2C(C)CC3O)CC1)c1ccc(Cl)cc1 (stereo unspecified) (library stock concentration (final ~1000-fold dilution): 10 mM),NF-kB SEAP reporter activity,RAW-Dual [2]; agonist: LPS (TLR4) 0.1 ug/mL,0.942
same,NF-kB SEAP reporter activity,RAW-Dual [2]; [6],0.996
same,NF-kB SEAP reporter activity,RAW-Dual [2]; [7],1.15
same,NF-kB SEAP reporter activity,RAW-Dual [2]; [8],1.11
C=CC(=O)N1CCCC(n2nc(-c3ccc(Oc4ccccc4)cc3)c(C(N)=O)c2N)C1 (stereo unspecified),NF-kB SEAP reporter activity,RAW-Dual [1]; [4],0.67
same,NF-kB SEAP reporter activity,RAW-Dual [1]; [5],0.637
C=CC(=O)N1CCCC(n2nc(-c3ccc(Oc4ccccc4)cc3)c(C(N)=O)c2N)C1 (stereo unspecified) (library stock concentration (final ~1000-fold dilution): 10 mM),NF-kB SEAP reporter activity,RAW-Dual [2]; agonist: LPS (TLR4) 0.1 ug/mL,0.404
same,NF-kB SEAP reporter activity,RAW-Dual [2]; [6],0.546
same,NF-kB SEAP reporter activity,RAW-Dual [2]; [7],0.224
same,NF-kB SEAP reporter activity,RAW-Dual [2]; [8],0.272
Cl.NC(=O)c1cnc(NC2CCCCC2N)nc1Nc1cccc(-n2nccn2)c1 (stereo unspecified) (library stock concentration (final ~1000-fold dilution): 10 mM),NF-kB SEAP reporter activity,RAW-Dual [3]; agonist: LPS (TLR4) 0.1 ug/mL,0.377
same,NF-kB SEAP reporter activity,RAW-Dual [3]; [6],0.204
same,NF-kB SEAP reporter activity,RAW-Dual [3]; [7],0.315
same,NF-kB SEAP reporter activity,RAW-Dual [3]; [8],0.248
Cl.NC(=O)c1cnc(NC2CCCCC2N)nc1Nc1cccc(-n2nccn2)c1 (stereo unspecified),NF-kB SEAP reporter activity,RAW-Dual [1]; [9],0.258
same,NF-kB SEAP reporter activity,RAW-Dual [1]; [10],0.336
O=C(/C=C/c1ccc(CN(CCO)CCc2c[nH]c3ccccc23)cc1)NO,NF-kB SEAP reporter activity,RAW-Dual [1]; [9],2.64
same,NF-kB SEAP reporter activity,RAW-Dual [1]; [10],2.71
OCc1c[nH]c2ccccc12 (library stock concentration (final ~1000-fold dilution): 10 mM),NF-kB SEAP reporter activity,RAW-Dual [2]; agonist: LPS (TLR4) 0.1 ug/mL,1.1 and 1.21
same,NF-kB SEAP reporter activity,RAW-Dual [2]; [6],0.998 and 1.05
same,NF-kB SEAP reporter activity,RAW-Dual [2]; [7],1.03 and 1
same,NF-kB SEAP reporter activity,RAW-Dual [2]; [8],1.29 and 1.17
O=C(O)CCc1c[nH]c2ccccc12 (library stock concentration (final ~1000-fold dilution): 10 mM),NF-kB SEAP reporter activity,RAW-Dual [2]; agonist: LPS (TLR4) 0.1 ug/mL,1.08
same,NF-kB SEAP reporter activity,RAW-Dual [2]; [6],1.06
same,NF-kB SEAP reporter activity,RAW-Dual [2]; [7],1.03
same,NF-kB SEAP reporter activity,RAW-Dual [2]; [8],0.898
OCc1c[nH]c2ccccc12,NF-kB SEAP reporter activity,RAW-Dual [1]; [5],1.03
O=C(O)CCc1c[nH]c2ccccc12,NF-kB SEAP reporter activity,RAW-Dual [1]; [4],0.934
same,NF-kB SEAP reporter activity,RAW-Dual [1]; [5],0.964
O=C(/C=C/c1ccc(CN(CCO)CCc2c[nH]c3ccccc23)cc1)NO (library stock concentration (final ~1000-fold dilution): 10 mM),NF-kB SEAP reporter activity,RAW-Dual [3]; agonist: LPS (TLR4) 0.1 ug/mL,5.57
same,NF-kB SEAP reporter activity,RAW-Dual [3]; [6],1.51
same,NF-kB SEAP reporter activity,RAW-Dual [3]; [7],1.46
same,NF-kB SEAP reporter activity,RAW-Dual [3]; [8],1.68
CCOC1OC(=O)CC1NC(=O)C1CCCN1C(=O)C(NC(=O)c1ccc(N)c(Cl)c1)C(C)(C)C (stereo unspecified),NF-kB SEAP reporter activity,RAW-Dual [1]; [4],0.911
same,NF-kB SEAP reporter activity,RAW-Dual [1]; [5],0.995
CCOC1OC(=O)CC1NC(=O)C1CCCN1C(=O)C(NC(=O)c1ccc(N)c(Cl)c1)C(C)(C)C (stereo unspecified) (library stock concentration (final ~1000-fold dilution): 10 mM),NF-kB SEAP reporter activity,RAW-Dual [2]; agonist: LPS (TLR4) 0.1 ug/mL,0.973
same,NF-kB SEAP reporter activity,RAW-Dual [2]; [6],1
same,NF-kB SEAP reporter activity,RAW-Dual [2]; [7],1
same,NF-kB SEAP reporter activity,RAW-Dual [2]; [8],0.976
N#CC1CC2CC2N1C(=O)C(N)C12CC3CC(CC(O)(C3)C1)C2 (stereo unspecified) (library stock concentration (final ~1000-fold dilution): 10 mM),NF-kB SEAP reporter activity,RAW-Dual [2]; agonist: LPS (TLR4) 0.1 ug/mL,1.1
same,NF-kB SEAP reporter activity,RAW-Dual [2]; [6],0.964
same,NF-kB SEAP reporter activity,RAW-Dual [2]; [7],0.892
same,NF-kB SEAP reporter activity,RAW-Dual [2]; [8],1.05
N#CC1CC2CC2N1C(=O)C(N)C12CC3CC(CC(O)(C3)C1)C2 (stereo unspecified),NF-kB SEAP reporter activity,RAW-Dual [1]; [4],0.914
same,NF-kB SEAP reporter activity,RAW-Dual [1]; [5],0.875
